Screens as filed in PubChem.
TDP1 cell noCPT: qHTS for Inhibitors of human tyrosyl-DNA phosphodiesterase 1 (TDP1): qHTS in cells in absence of CPT; AID 686978, 2013; 420,000 compounds, 15% hits; DT40 Tdp1-/- hTDP1 cells, no CPT, ATP luminescence, 48 h; Potency, µM (top dose mostly 46.2 µM), inactives show top-dose activity change, negative = growth inhibition, hits mostly inhibitors; further: potency means the concentration at half of the fitted maximal effect; on the % scale 0 is the no-effect control and ±100 the full control effect; nearly all actives have a fitted effect of over 55% in size
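Chicken DT40 Tdp1-/- cells stably complemented with human TDP1 were seeded at 400 cells/well with DMSO in place of 20 nM camptothecin. After compound pinning, cells grew at least 48 hr at 37 °C; viability read by CellTiter-Glo luminescence.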
DT40 TDP1 CPT: DT40-hTDP1 cell growth loss with CPT; chicken DT40 Tdp1-/-;hTDP1 cells + 20 nM CPT, ATP luminescence, 48 h; AID 686979; Potency, µM (highest dose often 46.2 µM), for inactives: at the highest dose activity change, negative = growth inhibition, hits mostly inhibitors; 420,000 compounds, 12% hits; further: potency means the concentration at half of the fitted maximal effect; on the % scale 0 is the no-effect control and ±100 the full control effect; nearly all actives have a fitted effect of over 55% in size
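Chicken DT40 Tdp1-/- cells complemented with human TDP1, 400 cells/well, exposed to compounds plus 20 nM camptothecin for at least 48 h at 37 C; viability read as ATP content by CellTiter-Glo luminescence.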
TGFb inhibitor: blocks TGF-b signaling. HepG2 CAGA-GFP TGF-b/SMAD3 reporter, GFP fluorescence, 18 h; TGF-beta stimulated, 500 pg/mL final. Potency, µM (series often up to 46.1 µM), for inactives: at the highest dose activity, negative = inhibition, actives largely listed as inhibitors. 410,000 compounds, 1.2% hits. AID 588855; further: potency means the concentration at half of the fitted maximal effect; on the % scale 0 is the no-effect control and ±100 the full control effect; nearly all actives have a fitted effect of over 65% in size
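GFP signal (ex488/em500-530) from TGF-beta-stimulated HEPG2 CAGA-GFP cells, 500 pg/mL final, 18 h at 37 degrees C in DMEM plus 1% FBS, normalized to unstimulated and DMSO-stimulated controls.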
TDP1 inh: inhibitors of human tyrosyl-DNA phosphodiesterase TDP1; recombinant TDP1, AlphaScreen DNA substrate cleavage; 350,000 compounds, 0.28% hits; Potency, µM (top dose mostly 130 µM), without a hit: at the highest dose activity change, negative = inhibition, usual class: inhibitors; Q9NUW8; further: potency means the concentration at half of the fitted maximal effect; on the % scale 0 is the no-effect control and ±100 the full control effect; nearly all actives have a fitted effect of over 40% in size
Target sequence (Q9NUW8 whole entry, looked up): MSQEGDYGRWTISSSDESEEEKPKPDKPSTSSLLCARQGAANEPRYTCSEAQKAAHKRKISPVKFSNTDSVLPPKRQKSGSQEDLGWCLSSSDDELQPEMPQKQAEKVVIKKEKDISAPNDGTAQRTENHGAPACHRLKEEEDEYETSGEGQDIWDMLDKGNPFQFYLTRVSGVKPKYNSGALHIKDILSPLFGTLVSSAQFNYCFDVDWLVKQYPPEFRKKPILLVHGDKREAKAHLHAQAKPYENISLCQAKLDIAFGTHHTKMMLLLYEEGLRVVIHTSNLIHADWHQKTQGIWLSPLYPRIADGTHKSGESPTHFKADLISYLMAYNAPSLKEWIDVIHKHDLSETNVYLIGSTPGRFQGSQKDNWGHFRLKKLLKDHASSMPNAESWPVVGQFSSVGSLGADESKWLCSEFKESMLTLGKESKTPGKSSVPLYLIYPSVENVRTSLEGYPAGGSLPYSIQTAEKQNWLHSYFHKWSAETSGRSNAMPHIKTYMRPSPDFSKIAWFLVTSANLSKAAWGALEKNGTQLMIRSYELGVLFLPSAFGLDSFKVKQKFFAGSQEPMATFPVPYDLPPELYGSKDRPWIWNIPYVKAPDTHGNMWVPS
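Tdp1 1 nM final; 15 min RT w/ cpd; substrate 15 nM, 5 min; beads 10 ug/ml, 10 min; AlphaScreen read. Neg ctrl: no enzyme.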
IL-1B inflam inh: inflammasome signaling inhibition, IL-1 beta readout; THP-1 LPS/ATP IL-1B secretion, AlphaLISA, 16 h; hits give low values; activity change, % at 57.5 µM; 360,000 compounds, 4.7% hits; AID 743279; in the data active means activity change below about -50%; inconclusive means mostly about -30% to -49%; further: on the % scale 0 is the no-effect control and ±100 the full control effect
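THP-1 cells pretreated 1 hr with compounds (up to 57.5 uM final), then stimulated with LPS (250 ng/mL final) plus ATP (1.25 mM final); secreted IL-1B measured by AlphaLISA after 16 hr, decreased signal indicating inhibition.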
HepG2 viability: kills HepG2 cells in TGF-b inhibitor counter-screen. HepG2 CAGA-GFP viability, ATP luminescence, 18 h. Potency, µM (doses to about 46.1 µM), inactives show top-dose activity change, negative = cytotoxicity, most hits filed as cytotoxic. 410,000 compounds, 0.76% hits; further: potency means the concentration at half of the fitted maximal effect
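CellTiter-Glo luminescence gave cytotoxicity after 18 hours at 37 degrees C. The cells were HepG2 CAGA-GFP in 1% FBS DMEM, stimulated with 500 pg/mL TGF-beta after compound addition. %Activity was normalised to no-cell wells (complete cell-killing) and DMSO (no toxicity), and curves were fitted and classified.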
Active calls of the source: *; u = inconclusive; x = no result shown; [ ] = remark or other dose. Sampled rows, rich in hits. Any-hit rate of the full collection: about 19%. Unless noted, the call rests on the fitted dose curve; in most records, active means well fitted curve in the direction sought with a large enough effect; inconclusive means small, poorly fitted or top-dose-only effect, or another doubt; inactive means no such curve, though single readings can be large; an effect the other way counts as inactive or inconclusive.

SMILES | TDP1 cell noCPT | DT40 TDP1 CPT | TGFb inhibitor | TDP1 inh | IL-1B inflam inh | HepG2 viability
COc1cccc(-c2cc(C(=O)Nc3ccc([N+](=O)[O-])cn3)c3ccccc3n2)c1 | 11.6µM* | u | u | -2.7% | -5.4 | -7.3%
N#Cc1cc(C(=O)c2cc(F)ccc2O)cn(-c2nccs2)c1=O | u | -18.3% | 8.7% | 6.7% | 22.9 | -27.5%
CCCCN(CCCC)C1=C(C(=O)c2ccccc2)N(CC)S(=O)(=O)c2ccccc21 | 25.9µM* | 13µM* | -8.8% | x | x | -21.4%
O=C(CNC(=O)c1ccccc1)OC(C(=O)Nc1ccc2c(c1)OCO2)c1ccccc1 (configuration not stated) | x | x | x | 0.2% | x | x
O=C(COC(=O)/C=C/c1ccc(Br)o1)Nc1ccccc1F | x | x | x | 15.8µM* | x | x
CCN1C(C(=O)c2ccccc2)=C(OC(=O)COc2ccccc2)c2ccccc2S1(=O)=O | 16.4µM* | u | -10.2% | 0.0% | x | -16.4%
CC(C)(C)OC(=O)[C@H]1[C@H](c2ccc([N+](=O)[O-])cc2)C2(C(=O)c3ccccc3C2=O)C2c3ccccc3C=NN21 (some centres not stated) | 18.4µM* | u | u | 2.7% | -27.0 | -25.0%
Cn1c2cc(C(=O)O)sc2c2cnn(Cc3ccccc3F)c(=O)c21 | x | x | x | 1.0% | x | x
Cc1cc(-c2ccnc(-n3ncc(C(=O)NCC4COCCO4)c3C3CC3)n2)c(C)s1 (configuration not stated) | 6.51µM* | 9.2µM* | x | x | x | x
CC1CCN(C(=O)c2[nH]cnc2C(=O)NCCCCCNC(=O)OC(C)(C)C)CC1 | -22.1% | u | u | 1.3% | -2.4 | -14.9%
CCOC(=O)c1ccccc1NC(=O)Cc1ccccc1OC | -15.0% | u | 8.3% | -1.3%[56.1 µM] | 1.5 | -10.4%
CCc1nc2ccc(C(=O)Nc3cccc(NS(C)(=O)=O)c3)cn2c1N(CCC(C)C)CCN(C)C | 18.4µM* | 16.4µM* | -22.5% | x | u | -29.8%
O=C1c2ccccc2C(=O)N1Cc1ccncc1 | x | x | x | 1.3% | x | x
O=C(COC(=O)c1ccc(Cl)c(S(=O)(=O)N2CCCC2)c1)NCc1ccccc1 | -28.9% | u | 14.3% | 35.5µM* | 18.6 | -15.0%
O=C(CCl)Nc1ccc(N2CCCCCC2)cc1 | 8.2µM* | 5.17µM* | u | -2.5% | -98.4* | -47.2%
COc1ccc(C(=O)CSc2nnn(-c3cccc(NC(C)=O)c3)n2)cc1 | 23.1µM* | u | -0.8% | 2.7% | x | 2.2%
CC1(c2nc3ccccc3[nH]2)c2ccccc2C(=O)N1Cc1ccccc1 (configuration not stated) | u | u | x | x | 0.0 | x
CCCC(=O)n1nc(-c2ccco2)nc1NCc1ccccc1Cl | -1.0% | -25.9% | 0.5% | 4.9% | x | -2.9%
CCOc1ccc(NC(=O)c2c(NCc3cc(OC)c(OC)cc3OC)sc3c2CCCC3)cc1 | u | u | u | 7.6% | x | -45.3%
CCN(CC)C(=O)c1cccc(-c2csc(C(C)(O)c3cccc(F)c3)n2)c1 (configuration not stated) | 23.1µM* | 18.4µM* | u | x | -22.8 | -19.0%
Cc1cc(C)n2c(Nc3ccc4c(c3)OCCO4)c(-c3ccc(Cl)cc3)nc2n1 | u | u | 5.9% | 10.0% | x | -25.3%
COc1ccc(N(CC(=O)Nc2ccc3c(c2)OCCO3)S(=O)(=O)c2cccc(C)c2)cc1 | u | 25.9µM* | -27.7% | 0.5% | -9.3 | -13.4%
CCOc1ccc(N(C)S(=O)(=O)c2ccc(-c3cc(C)no3)s2)cc1 | 4.11µM* | 3.66µM* | u | -1.7% | 45.3 | -35.4%
COc1ccc(OC)c(CNC(=O)c2cnc(N(C)C)nc2)c1 | 5.4% | -3.7% | -5.9% | 3.8% | x | -12.2%
CC(C)C[C@H](NC(=O)[C@H](Cc1ccccc1)NC(=O)CNC(=O)[C@H](CCC(=O)O)NC(=O)[C@H](CCCNC(=N)N)NC(=O)[C@H](C)NC(=O)[C@H](C)NC(=O)[C@@H](N)CC(=O)O)C(=O)N[C@@H](CC(=O)O)C(=O)N[C@H](C(=O)N[C@@H](CC(C)C)C(=O)N[C@H](C(=O)N[C@H](C(=O)N[C@@H](CC(C)C)C(=O)N[C@@H](Cc1cnc[nH]1)C(=O)N[C@@H](CCCNC(=N)N)C(=O)N[C@@H](C)C(=O)NCC(=O)N[C@@H](C)C(=O)N[C@@H](CCCNC(=N)N)C(=O)O)C(C)C)C(C)C)[C@@H](C)O | x | x | x | 12.1% | x | x
SMILES | TDP1 cell noCPT | DT40 TDP1 CPT | TGFb inhibitor | TDP1 inh | IL-1B inflam inh | HepG2 viability
CCC1CCCCN1C(=O)CSc1nc2c([nH]c3ccccc32)c(=O)n1C (configuration not stated) | 20.6µM* | 18.4µM* | 6.7% | 5.2% | 18.9 | -14.1%
OC(c1ccccc1)(c1nc(/C=C/c2ccc(C(F)(F)F)cc2)cs1)C(F)(F)F (configuration not stated) | 23.1µM* | u | u | x | -2.1 | -110.3%
COc1ccc(N(Cc2cc3ccccc3[nH]c2=O)S(=O)(=O)c2ccc(C)cc2)cc1 | u | u | -3.0% | x | -13.6 | -19.8%
CCOc1ccc(-c2nc(CCl)cs2)cc1 | u | 10.3µM* | 11.9% | -5.0% | -1.5 | -9.8%
Cc1cc(F)ccc1NCc1ccccc1[N+](=O)[O-] | -22.5% | -26.2% | -9.1% | 9.7% | -7.9 | -4.5%
CN1OC[C@@H]2CN[C@H](c3ccc(-c4cc5ccccc5o4)cc3)C[C@@H]21 | 23.1µM* | 16.4µM* | -16.0% | x | -9.8 | -34.0%
COc1ccc(NC(c2nnc(-c3ccccc3)o2)c2ccccc2F)cc1Cl (configuration not stated) | -40.9% | -29.6% | -16.6% | 7.5% | x | -2.7%
Cc1ccc(-n2cc(CNCCN3CCOC3=O)c(-c3ccc(F)cc3)n2)cc1 | u | 23.1µM* | u | 3.6% | -71.4* | -30.2%
Cc1ccc(-n2c(C)cc(C(=O)COc3cccnc3[N+](=O)[O-])c2C)cc1 | 10.3µM* | 18.4µM* | u | 10.8% | -3.3 | 3.1%
COc1ccc(NC(=O)Nc2nccs2)cc1 | 16.4µM* | 13µM* | 7.5% | 6.6% | 10.9 | -25.2%
CC(=O)Nc1cccc(-c2ccnc3c2CC(C(=O)NCc2cccs2)O3)c1 (configuration not stated) | 0.651µM* | 0.92µM* | 4.5% | x | 47.2 | -14.8%
Cc1ccc(NC(=O)Cn2cnc3onc(-c4ccc(F)cc4)c3c2=O)c(Cl)c1 | -26.7% | -21.6% | -9.7% | 2.1% | x | -42.9%
O=C(NCc1cccs1)c1cc(-c2ccccc2)nn1CC1CC(c2cccc([N+](=O)[O-])c2)=NO1 (configuration not stated) | 14.6µM* | 16.4µM* | -0.9% | x | -11.3 | 8.8%
COc1ccc(Nc2cc(C(=O)NCCCN(C)C3CCCCC3)c3ccccc3n2)cc1 | 20.6µM* | 14.6µM* | -5.0% | 9.3% | x | -28.6%
c1ccc2c(C[C@@H]3CNCCN3CCCCC3CCCCC3)cccc2c1 | u | u | u | 6.1% | -15.7 | -96.1%
